Assay outcomes (PubChem BioAssay)
KAT2A inh: qHTS Assay for Inhibitors of GCN5L2; GCN5L2 HAT assay, ThioGlo1 CoA-SH fluorescence; 390,000 compounds, 0.21% hits; Potency, µM (highest dose often 58.9 µM), hits mostly inhibitors; Histone acetyltransferase KAT2A (Homo sapiens), Q92830
Target sequence (Q92830 whole entry, looked up): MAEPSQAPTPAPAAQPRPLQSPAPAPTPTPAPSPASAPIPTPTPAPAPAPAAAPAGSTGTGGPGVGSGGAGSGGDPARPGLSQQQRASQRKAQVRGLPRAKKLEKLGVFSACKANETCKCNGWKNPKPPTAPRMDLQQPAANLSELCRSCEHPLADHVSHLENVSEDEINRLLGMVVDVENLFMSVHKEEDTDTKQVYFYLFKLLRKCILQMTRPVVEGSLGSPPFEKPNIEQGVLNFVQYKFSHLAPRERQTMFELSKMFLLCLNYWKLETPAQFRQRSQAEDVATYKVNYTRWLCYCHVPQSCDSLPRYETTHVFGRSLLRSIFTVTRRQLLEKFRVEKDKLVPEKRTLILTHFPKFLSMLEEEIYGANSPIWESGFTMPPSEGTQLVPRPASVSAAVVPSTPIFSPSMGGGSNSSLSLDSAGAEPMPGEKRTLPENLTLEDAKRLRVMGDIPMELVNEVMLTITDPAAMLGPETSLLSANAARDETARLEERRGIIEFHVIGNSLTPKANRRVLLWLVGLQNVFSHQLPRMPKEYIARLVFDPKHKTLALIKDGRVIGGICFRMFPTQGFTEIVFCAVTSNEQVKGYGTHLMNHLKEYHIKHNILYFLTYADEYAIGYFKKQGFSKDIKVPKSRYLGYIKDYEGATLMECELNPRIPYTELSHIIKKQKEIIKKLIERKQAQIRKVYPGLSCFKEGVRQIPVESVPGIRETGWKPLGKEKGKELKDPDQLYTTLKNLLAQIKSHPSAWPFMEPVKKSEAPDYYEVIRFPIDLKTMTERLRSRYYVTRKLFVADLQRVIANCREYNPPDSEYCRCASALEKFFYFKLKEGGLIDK
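Preincubate 20nM GCN5L2 with compound 15 min, RT → add 50uM ThioGlo1 + 75uM H3(1-25) + 70uM acetyl-CoA → read fluorescence 0 and 20 min. Primary qHTS; fluorescent artifacts likely.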
VDR inh: Inhibitors of the vitamin D receptor (VDR): qHTS; Vitamin D3 receptor (Homo sapiens), P11473; VDR-SRC2-3 peptide fluorescence polarization, 2 h; Potency, µM, hits mostly inhibitors; 400,000 compounds, 0.93% hits
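Measured by FP: displacement of SRC2-3 coactivator peptide from VDR by library compounds, following a two-hour ambient incubation.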
DT40 TDP1 CPT: qHTS for Inhibitors of human tyrosyl-DNA phosphodiesterase 1 (TDP1): qHTS in cells in presence of CPT | chicken DT40 Tdp1-/-;hTDP1 cells + 20 nM CPT, ATP luminescence, 48 h | Potency, µM (top dose mostly 46.2 µM), usual class: inhibitors | 420,000 compounds, 12% hits | AID 686979, 2013; also: nearly all actives have a fitted effect of over 55% in size
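Cell growth measured by CellTiter-Glo luminescence after a minimum 48 h, 37 C compound exposure with 20 nM CPT in Tdp1-knockout DT40 cells stably expressing hTDP1, seeded 400/well; qHTS titration format.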
DT40 TDP1 no CPT: qHTS for Inhibitors of human tyrosyl-DNA phosphodiesterase 1 (TDP1): qHTS in cells in absence of CPT. DT40 Tdp1-/- hTDP1 cells, no CPT, ATP luminescence, 48 h. Potency, µM (top dose mostly 46.2 µM), actives largely listed as inhibitors. 420,000 compounds, 15% hits; also: nearly all actives have a fitted effect of over 55% in size
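Cells were dispensed at 400 per well, compounds added by pin tool, plates incubated ≥48 hr at 37 °C, then CellTiter-Glo added for 30 min at room temperature before luminescence reading. Line: DT40 Tdp1-/- complemented with hTDP1; camptothecin omitted.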
PLK1 PBD inh: qHTS for Inhibitors of PLK1-PDB (polo-like kinase 1 - polo-box domain): Primary Screen | Serine/threonine-protein kinase PLK1 (Homo sapiens), P53350 | Plk1 PBD binding of FITC phosphopeptide, fluorescence polarization | Potency, µM, actives largely listed as inhibitors | 360,000 compounds, 2.8% hits | AID 720504, 2013; also: series mostly up to about 57 µM; nearly all actives have a fitted effect of over 65% in size
TDP1 block: qHTS Assay for Inhibitors of Tyrosyl-DNA Phosphodiesterase (TDP1) | Tyrosyl-DNA phosphodiesterase 1 (Homo sapiens), Q9NUW8 | 350,000 compounds, 0.28% hits | AID 485290, 2010 | recombinant TDP1, AlphaScreen DNA substrate cleavage | Potency, µM (titrated, usually from 130 µM), actives largely listed as inhibitors; also: nearly all actives have a fitted effect of over 40% in size
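E. coli-derived human Tdp1, 1 nM final. Cpd preinc 15 min RT; substrate 15 nM final, 5 min RT; AS bead mix 10 ug/ml final, 10 min RT. Signal loss = tyrosine-FITC cleavage. No-enzyme wells = max signal.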
A number is an active result; 0 = inactive; ? = inconclusive; - = no result shown; [ ] = another dose, or the depositor's remark. Only some compounds are listed: those with a hit (about 18% of all), similar ones and a draw of the others. Calls follow the shape of the dose curve; as a rule, active = well fitted curve in the direction sought with a large enough effect; inconclusive = small, poorly fitted or top-dose-only effect, or another doubt; inactive = no such curve, though single readings can be large; an effect the other way counts as inactive or inconclusive.

SMILES	KAT2A inh	VDR inh	DT40 TDP1 CPT	DT40 TDP1 no CPT	PLK1 PBD inh	TDP1 block
CCc1nc2ccc(C(=O)NCCc3ccccn3)cn2c1N(CC)Cc1cccc(Br)c1	-	-	8.2µM	9.2µM	0	-
CCc1ccccc1NC(=O)Nc1cc(C(=O)NCc2ccc(OC)cc2)ccc1N1CCCC1	0	0	12µM	9.2µM	-	0
COc1cc(CN2CCN(Cc3ccc(C(F)(F)F)cc3)CC2)cc(OC)c1OC	0	0	23.1µM	20.6µM	0	-
O=S1(=O)CCC(NC(=S)N2CCOCC2)C1 (stereo unspecified)	0	0	0	0	0	0
O=C(NCc1cccnc1)/C(=C/c1ccc(-c2cccc(C(F)(F)F)c2)o1)NC(=O)c1ccccc1	?	0	13µM	18µM	0	0
Cc1ccc2nc(CC(O)(c3ccccc3)c3ccccc3)ccc2c1	-	-	?	21µM	0	-
CN(C)c1ccc2c(c1[N+](=O)[O-])Cc1ccccc1-2	-	0	0	0	0	-
O=c1[nH]c(=S)[nH]c2c1C(c1ccc(Cl)cc1)OC(CCc1ccccc1)C2 (stereo unspecified)	-	-	?	?	0	-
COc1ccc(-c2nc3nc(C)cc(N4CCN(c5cccc(C(F)(F)F)c5)CC4)n3n2)cc1	0	0	?	?	-	0
Cc1ccc(C(=O)N(Cc2ccc(N(C)C)cc2)Cc2ccco2)cc1	0	0	?	21µM	-	0
COc1ccc(NC(=O)N2CCC(n3cnc4ccccc43)CC2)cc1	0	0	0	?	0	0
CCCCC[C@H](C)N1C[C@@H](COCc2ccccc2)Oc2cc(N3CC[C@@H](O)C3)ccc2S1(=O)=O	-	-	?	?	0	-
CC(C)C(NC(=O)c1ccccc1NC(=O)c1ccccc1)C(=O)NCCCn1ccnc1 (stereo unspecified)	0	0	0	0	0	0
CCOC(=O)c1sc2nc(C)nc(NCc3ccccc3)c2c1C	0	0	10µM	21µM	0	-
CC(=O)c1ccc(N2CCN(C(=O)CCn3cnc4onc(-c5ccc(F)cc5)c4c3=O)CC2)cc1	0	0	?	?	-	0
CCOC(=O)C1=CN(Cc2ccco2)S(=O)(=O)N(C)C1CC (stereo unspecified)	0	0	?	0	0	0
CCCS(=O)(=O)N1CCCC(C(=O)NCCOC)C1 (stereo unspecified)	0	0	0	0	-	0
Cc1cc(C)c2c(CC(=O)NN(C)C)coc2c1	0	0	0	0	0	0
O=C(c1cccc(F)c1)N1CCC2(CCCN(Cc3ccccc3)C2)CC1	0	0	0	0	-	-
O=C1C2C3C=CC(C3)C2C(=O)N1/N=C/c1cn(Cc2ccccc2)c2ccccc12 (stereo unspecified)	0	0	16µM	?	0	0
CCc1ccc(C2N=C(N)Nc3nc4ccccc4n32)cc1 (stereo unspecified)	0	0	16µM	18µM	-	0
CCc1ccn2cc(-c3cc(-c4ccccc4)no3)nc2c1	?	0	?	18µM	0	0
CC1(C)Cc2nc3oc4c(N(CCO)Cc5ccccc5)ncnc4c3cc2CO1	0	0	21µM	21µM	0	0
Cc1ccc(S(=O)(=O)N2CCOCC2)cc1C(=O)NNC(=O)c1ccoc1C	0	0	0	0	0	0
CN(C)c1ccc(/C=C/c2sc3ccccc3[n+]2CCCCI)cc1	-	-	0.56µM	0.71µM	-	-
SMILES	KAT2A inh	VDR inh	DT40 TDP1 CPT	DT40 TDP1 no CPT	PLK1 PBD inh	TDP1 block
COc1cc2c(N3CCN(C(=O)Nc4ccc(OC(C)C)cc4)CC3)ncnc2cc1OCCCN1CCCCC1	-	-	?	21.1µM	-	-
O=C(O)C1=C[C@H](c2ccc(C(F)(F)F)cc2)C[C@H](OCc2ccc(CO)cc2)O1	0	0	0	0	0	0
FC(F)(F)c1ccc(-c2noc(-c3ccccc3Br)n2)cc1	0	0	16µM	?	-	0
S=C(NCCc1ccccc1)N/N=C/c1ccccc1Cl	0	0	?	?	0	0
CCOC(=O)c1sc2nc(CC(=O)OC)nc(N3CCN(c4ccc(OC)cc4)CC3)c2c1C	0	0	23µM	23µM	0	0
Cc1ccc(C(NC(=O)NCCCN2CCOCC2)=C(Cl)Cl)cc1F	0	0	11µM	13µM	0	0
COc1ccc(-n2c(=O)cnc3cnc(N(C)C)nc32)cc1	0	0	23µM	?	-	-
Cc1cc(C)c(NC(=S)NC(=O)c2ccccc2)cc1C	-	-	21µM	8.2µM	0	-
COc1cc2c(cc1OC)CN(C(=O)c1ccc(OC)c([N+](=O)[O-])c1)CC2	0	0	0	?	0	0
CNC(=O)C1(CC(C)C)C=CCN1C(=O)c1ccccc1 (stereo unspecified)	-	-	-	-	-	0
COc1cccc(CNC(=O)c2cc3c(c(-c4cccc(-c5cccc(C#N)c5)c4)n2)[C@H](CCO)N(S(=O)C(C)(C)C)C3)c1 (stereo partly specified)	-	-	?	14.6µM	0	-
COc1cc(OC)c(OC)cc1/C=C/c1ccc2ccccc2n1	-	-	11µM	14µM	-	-
O=[N+]([O-])c1ccc(N2CCN(S(=O)(=O)c3ccc(Cl)c(Cl)c3)CC2)cc1NCCN1CCOCC1	0	0	?	8.2µM	0	0
O=C(Nc1ccc(Nc2ccccc2)cc1)c1ccc(F)cc1	0	0	?	20.6µM	0	-
CC(C)c1ccc(CNc2cc(N3CCCC3)ccc2[N+](=O)[O-])cc1	0	0	18µM	?	0	0
O=C(NCCCN1CCOCC1)c1cc(-c2ccc(Cl)c(Cl)c2)on1	0	0	?	16µM	0	0
CC(=O)Nc1ccc(-c2ccnc3c2CC(C)(C(=O)Nc2ccc(Cl)cc2)O3)cc1 (stereo unspecified)	-	-	?	0	0	-
CNS(=O)(=O)c1cccc2nsnc12	0	0	0	0.0073µM	0	0
CS(=O)(=O)N1CCCCC1c1cc(C(=O)Nc2ccc3c(c2)OCO3)no1 (stereo unspecified)	-	-	0	0	0	-
COc1ccc(OC)c(-c2csc(N(C)C(=O)Cc3ccccc3)n2)c1	0	0	0	0	0	0
CCn1c(SCC(=O)NCc2ccc3c(c2)OCO3)nnc1-c1cccs1	0	0	0	0	0	0
CC1=C(O)C(=O)C(C2=C(O)C(=O)C(C)=C(O)C2=O)=C(O)C1=O	-	0	0	0	0	-
C/C(N)=C(/C#N)C(=O)CSc1nc2ccccc2c(=O)n1-c1ccccc1C	0	0	?	?	0	0
